# Screening results from PubChem.
# Compounds with a hit are over-represented: about 3.5% of the library has one in this group of screens.
# GPR151 activ: activators of human GPR151, primary screen, cell-based, PathHunter beta-arrestin, luminescence | PathHunter beta-arrestin GPR151 cells | activation, % at 11.2 µM | 650,000 compounds, 1% hits | AID 1508602, 2020; in the data active = activation above about 4.9%;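 note: 0% = median of compound wells and 100% = cells with positive control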
# Target sequence (Q8TDV0 whole entry, looked up): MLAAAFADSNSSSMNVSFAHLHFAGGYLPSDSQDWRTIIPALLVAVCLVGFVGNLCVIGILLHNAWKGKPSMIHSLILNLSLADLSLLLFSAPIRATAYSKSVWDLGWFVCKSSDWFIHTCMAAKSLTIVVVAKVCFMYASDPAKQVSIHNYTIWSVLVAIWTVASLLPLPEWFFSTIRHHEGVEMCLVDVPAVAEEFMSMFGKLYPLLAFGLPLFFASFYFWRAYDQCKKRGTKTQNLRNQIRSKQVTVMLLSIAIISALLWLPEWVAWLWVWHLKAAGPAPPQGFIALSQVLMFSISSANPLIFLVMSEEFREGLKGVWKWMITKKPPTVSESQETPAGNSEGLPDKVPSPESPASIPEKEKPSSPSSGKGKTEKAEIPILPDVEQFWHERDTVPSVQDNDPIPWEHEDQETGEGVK
# TEAD-YAP block: TEAD-YAP interaction inhibition, primary screen, TEAD-YAP interaction inhibitor project, luminescence, HEK-TIYL cells; TEAD-Gal4/YAP UAS-luciferase luminescence; inhibition, % at 9.12 µM; 640,000 compounds, 1.4% hits; in the data active = inhibition above about 32%;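 note: 0% = median of test compound wells and 100% = reference inhibitor wells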
# MITF inh: MITF inhibitors, primary screen, biochemical, AlphaScreen, human; inhibition, % at 2.6 µM; 650,000 compounds, 0.91% hits; Microphthalmia-associated transcription factor (Homo sapiens), O75030; AlphaScreen MITF homodimerization, bead proximity signal; in the data active = inhibition above about 50%;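 note: 0% = vehicle wells with protein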
# FBW7 activator: FBW7 E3 ligase activators, primary screen, biochemical, AlphaScreen, human | F-box/WD repeat-containing protein 7 (Homo sapiens), Q969H0 | AlphaScreen FBW7–phospho-cyclin E peptide binding, activator screen | normalized activity (activation), % at 26.1 µM | 650,000 compounds, 0.13% hits; in the data active = normalized activity above about 1.9%;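 note: purified mutant Fbw7 with reduced substrate affinity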
# MITF confirm: MITF inhibitors, retest of hits, confirmation, biochemical, AlphaScreen, triplicate; AID 1259372, 2018; shares compounds with MITF inh; inhibition, % at 2.6 µM; AlphaScreen MITF homodimerization, biotin/His-MITF beads; 4,700 compounds, 16% hits;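 active = inhibition above a cutoff derived from the DMSO control wells, cut at about 28% in these data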;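 note: 0% = MITF dimer wells with DMSO only; inhibitors lower the bead chemiluminescence by keeping MITF from dimerizing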
# AS interf DR: AlphaScreen optical interference compounds, dose response, counter-screen, biochemical, HTS. AID 1259373, 2018. IC50, µM. shares compounds with MITF inh. AlphaScreen optical interference counterscreen, cell-free. 480 compounds, 6% hits; call rule not given here
# AlphaScreen intf2: AlphaScreen optical interference compounds, counter-screen for MITF inhibitor project, biochemical, triplicate | shares compounds with MITF inh | LysRS AlphaScreen counterscreen, signal interference | inhibition, % at 2.6 µM | 4,700 compounds, 7.6% hits | AID 1259376, 2018;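 active = inhibition above a cutoff derived from the DMSO control wells, cut at about 30% in these data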
# * hit, by the source's call; / = no result given.
SMILES,GPR151 activ,TEAD-YAP block,MITF inh,FBW7 activator,MITF confirm,AlphaScreen intf2,others
COc1cccc(OC)c1C(=O)Nc1ccc([N+](=O)[O-])cn1,0.2,5.1,9.7,0.0,/,/,
COCCCNC(=O)CCCn1nc(-c2ccccc2)c2cc(Cl)ccc21,-1.4,0.6,12.4,0.2,/,/,
O=[N+]([O-])c1ccc(CN2CCN(c3ccccc3F)CC2)s1,0.9,-7.1,53.0*,-0.1,5.8,9.9,
c1csc(C2=NNC(c3ccncc3)=Nc3ccccc32)c1,1.3,8.7,71.0*,0.1,9.8,15.7,
COc1ccc(S(=O)(=O)N2C(=O)C(=O)c3ccccc32)cc1,-1.1,-2.2,-8.0,0.0,/,/,
O=c1oc2cc(OCCN3CCOCC3)ccc2cc1-c1ccccc1,-1.6,-17.6,0.8,-0.2,/,/,
Cc1sc2ncnc(NCC(c3ccco3)N(C)C)c2c1C (stereo not given),-1.1,-9.2,61.7*,0.2,13.0,13.6,
CCOC(=O)CCCCC(=O)c1[nH]c(=O)[nH]c1CSC(=N)N,-0.3,-7.7,44.9,0.1,/,/,
Cc1cc(NC(=O)COC(=O)CCCCC(=O)c2[nH]c(=O)[nH]c2C)no1,1.4,8.8,116.0*,-1.5,111.7*,92.9*,
Cc1ccc(NC(=O)Cn2cnc3c(cnn3-c3cccc(C)c3C)c2=O)cc1Cl,-0.8,5.8,-5.7,-0.1,/,/,
COCCNCCCOc1ccc(C(C)C)c(C)c1,-1.7,-10.9,12.2,-0.1,/,/,
C/C(=N\Nc1ccc(C(F)(F)F)cn1)c1ccccn1,2.9,86.6*,57.9*,-1.3,11.4,35.3*,
O=C(COc1ccccc1)Nc1cc(C(=O)O)cc(C(=O)O)c1,0.8,6.4,4.2,0.2,/,/,
c1ccc(-c2nnc3ccc(SCc4cccnc4)nn23)cc1,0.4,5.4,-1.1,-0.2,/,/,
CC(=O)NC(c1ccc(C)cc1)c1cc([N+](=O)[O-])c2cccnc2c1O (stereo not given),1.1,-10.3,30.8,-0.7,/,/,
O=[N+]([O-])c1ccccc1S(=O)(=O)N1CCN(Cc2ccccn2)CC1,-0.7,6.8,57.7*,0.3,12.6,13.9,
Cc1[nH]c(=O)[nH]c1C(=O)CCCCC(=O)OCC(=O)Nc1ccccn1,0.0,-2.8,115.6*,-0.7,118.2*,97.4*,
CCN(CC)CCNS(=O)(=O)c1ccc2[nH]cc(C(=O)O)c(=O)c2c1,0.1,2.2,52.0*,0.3,4.6,4.7,
CC(O)CNc1nc2c(c(=O)n(Cc3ccccc3F)c(=O)n2C)n1C (stereo not given),0.2,0.3,60.8*,0.1,6.1,10.9,
CC(C)CC(=O)N1CCN(Cc2cccc(C(F)(F)F)c2)CC1,0.3,19.2,55.7*,0.1,-10.8,-7.6,
COc1cc(CNCc2ccccc2C(F)(F)F)cc(OC)c1OC,2.2,-1.3,64.6*,0.1,-7.3,4.6,
O=C(Nc1ccc(Cl)cc1)N(Cc1nnc2n1CCCCC2)c1ccc2c(c1)OCO2,-0.9,1.4,-2.3,-0.1,/,/,
CCOC(=O)C1CCCN(Cc2ccc(OC)cc2)C1 (stereo not given),0.2,6.8,51.5*,0.1,-5.3,-0.1,
O=C(OCc1nc2ccccc2s1)c1ccccc1F,0.7,-13.4,-2.3,-0.1,/,/,
O=C(CNCCN1CCOCC1)Nc1ccccc1N1CCOCC1,-0.2,2.6,63.9*,0.2,-11.9,-9.0,
SMILES,GPR151 activ,TEAD-YAP block,MITF inh,FBW7 activator,MITF confirm,AlphaScreen intf2,others
COc1ccccc1NC(=O)Nc1ccc(Cl)cc1,-1.0,-17.1,9.2,0.1,/,/,
N=c1c(C(=O)NC2CCCC2)cc2c(=O)n3ccccc3nc2n1Cc1cccnc1,0.0,-4.4,0.9,0.0,/,/,
CCOc1ccc(C(=O)NC(=S)Nc2ccc(S(N)(=O)=O)cc2)cc1,-0.8,10.2,52.6*,0.8,-9.9,-6.8,
CC(=O)Nc1ccc(-c2nc3ccc(NC(C)=O)cc3s2)cc1,2.3,-49.9,-15.3,0.6,/,/,
COc1ccc(CN2CCN(Cc3c[nH]c4ccccc34)CC2)cc1,-2.1,0.7,63.9*,-0.4,-15.3,6.4,
CC1CC(C)CN(C(=O)c2ccc(Sc3ccc(Br)cc3)c([N+](=O)[O-])c2)C1 (stereo not given),2.7,-12.8,0.9,-0.3,/,/,
O=C(CNC(=O)C12CC3CC(CC(C3)C1)C2)N/N=C\c1c[nH]c2ccccc12,1.2,2.8,-5.2,-0.1,/,/,
CNc1nc(-c2ccccn2)nnc1-c1ccccc1,-1.3,-5.5,108.4*,-0.5,107.1*,97.7*,
COC(=O)c1sccc1NC(=O)c1ccccc1C,-0.3,-16.3,-1.3,-0.1,/,/,
O=C(Nc1nc2ccccc2s1)C(Cl)Cl,-1.1,7.6,2.2,0.0,/,/,
COc1cc(CN2CCN(CCOCCO)CC2)c([N+](=O)[O-])cc1OC,-0.9,1.1,-27.9,-0.1,/,/,
COc1ccccc1Cn1nccc1N,1.6,1.8,8.2,0.3,/,/,
O=C(Oc1cccc(-c2cnc3ccccc3n2)c1)c1cc(S(=O)(=O)N2CCOCC2)ccc1Cl,-0.4,-1.3,21.6,1.5,/,/,
Fc1ccccc1OCCCN1CCN(Cc2ccccc2)CC1,-1.2,4.6,64.1*,0.7,6.2,16.1,
CSc1ccc(/C=N/Nc2nc3ccccc3s2)cc1,-1.3,-47.6,11.5,-0.1,/,/,
CN1CCN(CC(=O)Nc2ccc(C(F)(F)F)cc2)CC1,-0.2,-2.8,66.5*,0.1,7.8,15.0,
O=C(NC1CC1)c1ccnc(Cl)c1,0.2,0.2,-3.1,-0.1,/,/,
CCOC(=O)c1[nH]c(C)c(C(=O)NCCN2CCN(Cc3ccccc3)CC2)c1C,0.8,0.6,5.2,-0.3,/,/,
OC[C@@H]1CCCN1c1ccnc2c(-c3cnn(Cc4ccccc4)c3)cnn12,0.7,-57.5,11.1,-0.1,/,/,
Cc1nn(CC2CC2)c(=O)c2cc3ccsc3n12,-0.1,-7.0,-2.6,-0.1,/,/,
COc1cc(CN2CCN(Cc3cccnc3)CC2)cc(OC)c1O,-1.7,0.6,65.7*,0.1,4.3,6.8,
CN1c2ccccc2-c2ccccc2C12C=Cc1ccccc1O2 (stereo not given),1.9,-3.7,9.3,-0.1,/,/,
COc1ccc(NC(=O)COc2ccccc2C)cc1OC,1.3,-14.4,-9.8,0.7,/,/,
Cc1nc2ccccc2n1CC1CCN(C(=O)CN2C(=O)CCC2=O)CC1,0.4,-2.3,64.8*,-0.4,5.0,21.8,
COc1ccc(Cl)cc1NC(=O)CS(=O)(=O)c1ccccc1,0.4,-1.8,10.2,0.0,/,/,
